From PubChem BioAssay (NCI)
Compounds without any hit were thinned out: in the full panel of roughly 83,000, 20% have a hit.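 Single-dose data. Exposure time 48 hours. Values below 10 considered active.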 Unmarked numbers belong to inactive results. Active and inactive are the calls of the source.

Key:
Test in all cases: NCI-60 one-dose screen, 48 h (100 = growth as untreated, 0 = no growth, -100 = all killed)
Details in all cases: 10 µM unless noted
[1] = system: HCT-15 colon
[2] = system: HT29 colon
[3] = system: SNB-75 CNS
[4] = system: SNB-19 CNS
[5] = system: U251 CNS
[6] = system: PC-3 prostate
[7] = system: SK-MEL-5 melanoma
[8] = system: UACC-62 melanoma
[9] = system: LOX IMVI melanoma
[10] = system: SK-MEL-28 melanoma
[11] = system: SK-MEL-2 melanoma
[12] = system: EKVX NSCLC
[13] = system: SN12C renal
[14] = system: UO-31 renal
[15] = system: TK-10 renal
[16] = system: ACHN renal
[17] = system: CAKI-1 renal
[18] = system: A498 renal
[19] = system: CCRF-CEM leukemia
[20] = system: MOLT-4 leukemia

| Structure (SMILES) | growth [1] | growth [2] | growth [3] | growth [4] | growth [5] | growth [6] | growth [7] | growth [8] | growth [9] | growth [10] | growth [11] | growth [12] | growth [13] | growth [14] | growth [15] | growth [16] | growth [17] | growth [18] | growth [19] | growth [20] |
| --- | --- | --- | --- | --- | --- | --- | --- | --- | --- | --- | --- | --- | --- | --- | --- | --- | --- | --- | --- | --- |
| CC1(C)CC[C@]23CC[C@]4(C)[C@H](CC[C@@H]5[C@@]6(C)CCNCC(C)(C)[C@@H]6CC[C@]54C)[C@H]2[C@H]1OC3 | 54.2% | 18.6% | 96.8% | 103% | 70% | 65.8% | 96.2% | 94.4% | 83.8% | 99.9% | 99.1% | 109% | 89.6% | 99.5% | 108% | 106% | 93.9% | 117% | 70.8% | 58.7% |
| N#Cc1c(-c2ccccc2)nc2c(c(-c3ccccc3)nn2-c2ccccc2)c1-c1ccc(N2CCCCC2)cc1 | 107% | 110% | 84.2% | 99.3% | 96.8% | 90.5% | 99.2% | 92.8% | 96% | 106% | 110% | 99.5% | 99.4% | 84.9% | 103% | 101% | 86.1% | 97.7% | 96.5% | 95.5% |
| O=C1/C(=C/c2ccc(Cl)cc2)CN(C(=O)C(Cl)Cl)C/C1=C\c1ccc(Cl)cc1 | -70% (active) | -31% (active) | -84% (active) | -92% (active) | -94.3% (active) | -38.4% (active) | -89.3% (active) | -59.6% (active) | -93.1% (active) | -81.5% (active) | -15% (active) | -60% (active) | -75.7% (active) | -99.7% (active) | -83.7% (active) | -100% (active) | -71% (active) | -95.8% (active) | 7% (active) | -12.5% (active) |
| O=S(=O)(Nc1cc(F)cc(F)c1)c1ccc(-c2cnc(C3CC3)o2)cc1 | 20% | 4.44% (active) | -3.36% (active) | 30% | 33% | 48.1% | 29.4% | 33.7% | 36.3% | 60.8% | 39.9% | 52.5% | 46.9% | 50.1% | 63.1% | 43.5% | 32.7% | 1.5% (active) | 32.2% | 39.1% |
| CC(O)Cc1c[nH]c(=O)[nH]c1=O (stereo not given) | 97.8% | 114% | 120% | 108% | 95.9% | 126% | 109% | 106% | 96.5% | 122% | 115% | 106% | 110% | 100% | 123% | 97.9% | 99.6% | 87.8% | 122% | 101% |
| Cc1cc(N2CCN(CC(=O)Nc3ccc4c(ccn4Cc4ccccc4)c3)CC2)nc(N2CCOCC2)n1 | 65.1% | 67.3% | 88.7% | 84.3% | 70.8% | 57% | 83.1% | 67.7% | 88.2% | 91.4% | 93% | 74.8% | 87% | 49% | 88.2% | 100% | 88% | 22.9% | 5.84% (active) | 77.8% |
| N#Cc1c(-c2ccccc2)cc(-c2ccccc2)n(CCCCC(=O)NO)c1=O | 13.8% | 19.1% | -8.42% (active) | 43.3% | 29.1% | 32.9% | -53% (active) | 2.89% (active) | -54.9% (active) | 17.6% | 40.6% | 30.6% | 23.2% | -51.6% (active) | 28.4% | 2.83% (active) | 1% (active) | 13.2% | 11.9% | 11.4% |
| CNCC[C@H](Oc1cccc2ccccc12)c1cccs1 | 101% | 71.8% | 61.5% | 97.8% | 85.3% | 68.9% | 93% | 91.3% | 74.1% | 91.5% | 104% | 78.9% | 79.1% | 63.7% | 90% | 96.9% | 88.4% | 111% | 91.9% | 50.4% |
| CC(C)n1c2ccc(Br)cc2c2c3c(c4c5ccccc5ccc4c21)C(=O)NC3=O | 83.7% | 70.3% | 103% | 102% | 98% | 89.8% | 90.7% | 101% | 106% | 96.5% | 111% | 86.1% | 85.9% | 59.2% | 91.8% | 68.4% | 82.5% | 71.8% | 90.1% | 75.1% |
| C=C1C(=O)O[C@H]2[C@H]1CC/C(COC(=O)NCc1ccc(Cn3c(=O)sn(-c4ccccc4)c3=O)cc1)=C\CC[C@@]1(C)O[C@@H]21 | 32.4% | 20.1% | 9.33% (active) | 92.4% | 40.4% | 64% | 95.1% | 48.2% | 6.38% (active) | 47% | 49.6% | 77.1% | 33.9% | 66.6% | 4.49% (active) | 29.6% | 15.6% | 127% | -9.16% (active) | -5.87% (active) |
| COc1ccc2c(c1)c(-c1nc(-c3ccc4ccccc4c3)cs1)cn2C | 73% | 51.3% | 109% | 99.8% | 91% | 87.1% | 94.5% | 91.3% | 86% | 89.6% | 108% | 85.8% | 93.6% | 70.6% | 102% | 87.4% | 83.6% | 86.8% | 88.7% | 84% |
| Oc1nc(NCc2ccccc2)sc1/C=C1\C=Nc2ncccc21 | 67.4% | 57.9% | 37.3% | 63.3% | 51.1% | 71.3% | 70% | 69.7% | 52.1% | 69.2% | 72.9% | 73.7% | 72.8% | 84.8% | 64.4% | 29.2% | 74.6% | 63.4% | 49.6% | 52.4% |
| O=C1C=C(SCCO)C(=O)c2ccccc21 | -68.5% (active) | 95.7% | -83.9% (active) | 15% | -37.2% (active) | 62.3% | -98% (active) | 22.3% | -57.5% (active) | 42.9% | 28.4% | 53.5% | -87.1% (active) | -37.4% (active) | 95.9% | -74% (active) | 47.5% | 113% | -14.4% (active) | 2.43% (active) |
| CCCCC#Cc1c(I)n(C2OC(CO[Si](C)(C)C(C)(C)C)C3OC(C)(C)OC32)c(=O)n(C(=O)c2ccccc2)c1=O (stereo not given) | 8.46% (active) | 0.292% (active) | 93.3% | 72.3% | -33.2% (active) | 43% | 78.7% | 55.1% | -65.2% (active) | -42.9% (active) | 43% | 74.8% | 57.8% | -49.4% (active) | -11.4% (active) | 50.6% | 26.9% | 87.9% | -7.06% (active) | 1.98% (active) |
| N#Cc1ccccc1-c1ccc(CN2C(=O)S/C(=C\c3ccc(Br)cc3)C2=O)cc1 | 98.7% | 104% | 82.8% | 93.5% | 96.4% | 99.9% | 98.7% | 88.7% | 101% | 108% | 102% | 87.8% | 91.6% | 91% | 110% | 104% | 85.4% | 107% | 100% | 106% |
